In PubChem BioAssay (NCATS):
Records with an inconclusive call do not appear. Calls of active or inactive are those of the source. The call rests on the fitted dose curve; in most records, active means well fitted inhibition curve with a large enough effect in the main read-out, with a control signal flat (not every such curve was filed as active); inconclusive means small, poorly fitted or top-dose-only effect, or effect the other way, or a change in a side signal; inactive means no such curve, though single readings can be large or run the other way.
Potency means the concentration at half of the fitted maximal effect.

Experiment: Nrf2 qHTS screen for inhibitors: Validation (AID 493153)
Conditions: A549 ARE-Fluc reporter, 18-24 h; Potency: luciferase luminescence; viability change: measured here: cytotoxicity max response; luciferase luminescence, at 46.1 µM (top of the series)
Text: NIH Molecular Libraries Probe Production Network [MLPCN] NIH Chemical Genomics Center [NCGC] MLPCN Grant: R03-MH092170-01 Assay Provider: Shyam Biswal, Johns Hopkins University Assay Overview: Nrf2 is a transcription factor that maintains cellular redox homoestasis and protects cells from xenobiotics. Nrf2 binds to the antioxidant response element (ARE) to induce gene expression of a broad spectrum of genes that encode for antioxidants. […] Finding a small molecule that act as an inhibitor of Nrf2 function would represent a novel therapeutic target that could lead to improvement in survival of patients undergoing chemo- and/or radio- therapy. 1. Shibata, T., et al., Genetic Alteration of Keap1 Confers Constitutive Nrf2 Activation and Resistance to Chemotherapy in Gallbladder Cancer. Gastroenterology, 2008. 2. Sjoblom, T., et al., The consensus coding sequences of human breast and colorectal cancers. Science, 2006. 314(5797): p. 268-74.
Assay Protocol Summary: A concentration-response assay was performed with A549 ARE_Fluc cells which are suspended in 5% FBS OPTI-MEM. Five uL were dispensed into 1536-well white TC-treated plate using the Kalypsys dispenser to achieve a density of 5000 cells/well in all columns except column 1. The plate is incubated at 37deg C at 5% CO2 for 2 hours before 23 nL of compounds are added with the Kalypsys pin tool equipped with a 1,536-pin array containing 10-nL slotted pins (FP1S10, 0.457-mm diameter, 50.8 mm long; V&P Scientific). The control compounds Budesonide and Staurosporine are both added at a concentration of 2mM and Budesonide is also added as a 1:10 titration, starting at 200uM, to achieve dose-response. After an 18-24 hour incubation at 37deg C at 5% CO2, 5ul of medium is added to column 1. Afterwards 1ul of 5x of CellTiter-Fluor (Promega) is added to every well. The plate is then incubated at 37deg C at 5% CO2 for 30 minutes before they are read on the ViewLux (Perkin Elmer) for a fluorescent read Ex=405(10)/Em=525(10) for a 3 second exposure, 2x binning, and high gain. Then 3 uL of 3x BugLite is dispensed into all wells and the plate is incubated at ambient room temperature for 15 minutes. Afterwards another ViewLux read is performed using the clear filter to get a luminescent read with the settings of 40 second exposure, 2x binning, and high gain. Cytotoxicity is assessed through the first fluorescent read and then biochemical activity against Nrf2 is measured in the luminescent read.
With `COc1ccc2cc([C@H](C)C(=O)O)ccc2c1` the Potency was “inactive” and the viability change was -8.13%. In the case of `C[C@@H](N)C1CCC(C(=O)Nc2ccncc2)CC1` (stereo not given in full), the viability change is reported as 2.27% and the Potency is reported as “inactive”. With `Cc1cccc(C#Cc2ccccc2)n1` the viability change was 2% and the Potency was “inactive”. For `CCN(CC)C(=S)SSC(=S)N(CC)CC`, the Potency was “inactive” and the viability change was 1.38%. In the case of `O=c1c(O)c(-c2ccc(O)cc2O)oc2cc(O)cc(O)c12`, the viability change is reported as -13.4% and the Potency is reported as “inactive”. With `O=c1c(O)c(-c2cc(O)c(O)c(O)c2)oc2cc(O)cc(O)c12` the viability change was -7.68% and the Potency was “inactive”. With `CCOC(=O)C(C)Oc1cccc2c(=O)n(CC(=O)Nc3ccc4c(c3)OCCO4)ccc12` (stereo not given) the Potency was “inactive” and the viability change was -3.9%. In the case of `O=c1cc(N2CCOCC2)oc2c(-c3ccccc3)cccc12`, the Potency is reported as 9.2 µM (active) and the viability change is reported as -18.1%. In the case of `Nc1nc(OCc2ccccc2)c2[nH]cnc2n1`, the viability change is reported as 10.1% and the Potency is reported as “inactive”. For `CNC[C@H](O)c1ccc(O)c(O)c1`, the viability change was 3.45% and the Potency was “inactive”. With `Cc1cc(O)c2c(c1)C(=O)c1cc(O)cc(O)c1C2=O` the Potency was “inactive” and the viability change was -15.1%. For `COc1cc2nc(N3CCN(C(=O)C4CCCO4)CC3)nc(N)c2cc1OC` (stereo not given), the Potency was “inactive” and the viability change was -1.63%. For `O=C(CCc1ccc(O)cc1)c1c(O)cc(O)cc1O`, the viability change was -1.1% and the Potency was “inactive”. In the case of `O=C(c1ccccc1)c1ccc2n1CCC2C(=O)O` (stereo not given), the Potency is reported as “inactive” and the viability change is reported as 0.0927%. In the case of `NNc1nncc2ccccc12`, the Potency is reported as “inactive” and the viability change is reported as -2.74%. With `CN(C)CCCC1(c2ccc(F)cc2)OCc2cc(C#N)ccc21` (stereo not given) the Potency was “inactive” and the viability change was 6.56%. With `Oc1ccc2ccccc2c1SSc1c(O)ccc2ccccc12` the Potency was “inactive” and the viability change was 7.1%. With `O=C1NC(=O)C(c2ccccc2[N+](=O)[O-])=C1Nc1ccc(O)c(Cl)c1` the Potency was “inactive” and the viability change was 5.73%. With `NCCCCNCCCN` the viability change was 3.72% and the Potency was “inactive”. With `NC(=NCc1ccccc1)NC(=O)c1nc(Cl)c(N)nc1N` the Potency was “inactive” and the viability change was 2.7%.
